PTK2B oligo ant – antagonists of human Pyk2 oligomerization. Q14289. Q293 cells, Pyk2 FERM NanoBiT luminescence; active compounds read low. z-score (the deposit names both 25 µM and 10 µM). 99,000 compounds, 0.83% hits. AID 1347419;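 active = Z-score of -3 or lower, scaled per plate to the spread of control and sample wells; inactive = z-score above -3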;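 note: negative z-score means lost luminescence so less FERM oligomerization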
PostGolgi yeast – growth inhibition of a yeast mutant, post-Golgi transport screen. post-Golgi transport phenotypic cell assay. 98,000 compounds, 0.9% hits. inhibition, % at 10 µM;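 note: yeast cells grown in 1536-well plates; yeast grown about 18 h at 30C before absorbance read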
PostGolgi ctrl – inhibits growth of the yeast control strain. inhibition, % at 10 µM. 98,000 compounds, 5% hits. efflux-deficient yeast background strain, growth absorbance A615, 16 h
Cav32 inh – blocks human Cav3.2 T-type calcium channel; 100,000 compounds, 4% hits; AID 449739; Cav3.2-expressing cells, Fluo-4 calcium fluorescence FDSS; active compounds read low; B-score at 10 µM;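 active = single-dose well whose peak fluorescence ratio is a statistical outlier from its plate by either plate-standardised score or position-corrected B-score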
* marks the source's active call; other numbers are inactive results; . = no result shown. Sampled rows, rich in hits. Any-hit rate of the full collection: about 8%. Cut-off read from the data, not from the text of the source, unless noted: active = inhibition above about 30%; inactive = the rest.

SMILES	PTK2B oligo ant	PostGolgi yeast	PostGolgi ctrl	Cav32 inh
CN(C)c1ccc(CN(C(=O)C2COc3ccccc3O2)C2CCS(=O)(=O)C2)cc1 (stereo not given)	2	-13	3	0.35
CC(C)N(Cc1nc(-c2ccccc2)no1)C(=O)CN(C)S(=O)(=O)c1ccccc1	-0.7	-10	34*	0.11
COc1cccc(N(C(=O)Cn2nnc(-c3cccs3)n2)C(C(=O)NC(C)C)c2ccc(C)o2)c1 (stereo not given)	-3.5*	2	1	-0.082
N#CC(C(=O)NC1CCCCC1)=C1CCCCCC1	0.78	.	.	.
COc1ccc2c(C)cc(SCc3c(C)noc3C)nc2c1	-0.29	-13	32*	-2.5
c1ccc(-c2csc3nnc(SCc4ccc5c(c4)OCO5)n23)cc1	.	-3	33*	-1.8
CCN(CC)S(=O)(=O)c1ccc(NC(=O)CN(c2ccc(OC)cc2OC)S(C)(=O)=O)cc1	0.05	-2	24	-6.6*
Cc1ccnc(SCC(=O)Nc2sc3c(c2C#N)CCC(C(C)(C)C)C3)n1 (stereo not given)	-0.07	-8	5	-1.8
N#CCCN1CCN(C(=S)c2ccc(-c3ccc(Cl)c(Cl)c3)o2)CC1	1.4	8	33*	-1.1
Cc1cccc(C(=O)Nc2ccc(O)cc2)c1	0.15	-1	4	-0.047
COc1ccc(-c2nc(C#N)c(N3CCCCCC3)o2)cc1	0.02	23	20	-1.4
CCCn1nc([N+](=O)[O-])c(C(C#N)c2nc3ccccc3s2)c(Cl)c1=O (stereo not given)	-3.2*	100*	55*	-4.4*
N#CC1=C(N)NC(SCc2ccc(Br)cc2)=C(C#N)C12CCCCC2	-2.3	.	.	.
COc1ccc(Oc2c(C=O)c3ccccc3n2C)cc1	-1.3	-12	6	-0.45
COc1ccc(S(=O)(=O)NCCSCc2ccccc2C)cc1Br	-1.6	-1	36*	-4.9*
CCn1nc(NS(=O)(=O)c2ccccc2)c2cc3cccc(C)c3nc21	0	5	2	-2.6
CS(=O)(=O)N1CCN(c2nnc(-c3ccccc3)c3ccccc23)CC1	0.31	0	10	0.026
c1ccc(COc2ccc(CN3CCN(c4ccccn4)CC3)cc2)cc1	0.48	73*	9	-0.97
Cc1nc(-n2nnc3ccccc32)c2c3c(sc2n1)CCCC3	0.43	2	32*	-1
Cc1cccc(-n2nc3c(c2NC(=O)c2ccc(S(=O)(=O)N4CCOCC4)cc2)CSC3)c1C	1.4	9	-6	.
Cc1nn(Cc2ccccc2)c(C)c1NC(=O)CSc1nnc(-c2cc(Cl)ccc2O)n1C	-0.24	-5	7	-0.014
Cc1ccc(-n2nc3c(c2NC(=O)c2cccs2)CSC3)cc1	-0.51	11	-6	-6.3*
CCO[C@H]1OC(C(=O)N2CCOCC2)=C[C@@H](C)[C@@H]1CCCO	.	.	.	0.36
Cc1ccc(NC(=O)NC2CCCN2S(=O)(=O)c2ccc(Cl)cc2)cc1 (stereo not given)	-0.88	-8	33*	-1.6
CCN(CC)S(=O)(=O)c1ccc(C(=O)NCCSc2c[nH]c3ccccc23)cc1	.	.	.	-4.6*
SMILES	PTK2B oligo ant	PostGolgi yeast	PostGolgi ctrl	Cav32 inh
CC1CCN(c2ncnc3c2cnn3-c2ccccc2)CC1	.	5	32*	.
Cc1ccc(N(Cc2ccccc2F)S(C)(=O)=O)cc1C	-1.3	-4	-3	-1.2
CCOc1ccc(C2C(C(=O)c3ccco3)=C(O)C(=O)N2Cc2cccnc2)cc1 (stereo not given)	1	-1	1	-0.52
N#Cc1ccccc1N=C1CCCN1Cc1ccccc1	-0.43	3	6	-0.031
COc1ccc([N+](=O)[O-])cc1NC1C2CC3CC(C2)CC1C3 (stereo not given)	0.98	3	2	-0.26
COc1ccc(S(=O)(=O)N2CCC(NC(=O)OCc3c(Cl)cccc3Cl)CC2)cc1	-0.3	-12	32*	0.41
Cc1ccc(C)c(NC(=O)c2nnn(Cc3ccccc3C)c2N)c1	-0.13	-4	33*	-3.7
CC(Oc1ccc(Cl)cc1Cl)C(=O)Nc1cccnc1 (stereo not given)	0.3	.	.	2
O=C(CCC(=O)OCC(=O)c1ccc(-c2ccccc2)cc1)Nc1cccc2cccnc12	0.09	-1	3	-1.1
Cc1cc2occ(CC(=O)NC3=NCCS3)c2cc1C(C)C	-1.1	-2	14	-1.3
CCN1CCN(C(=O)c2ccc3c(c2)N(Cc2ccc(F)cc2)C(=O)c2ccccc2S3=O)CC1 (stereo not given)	.	4	0	-7.2*
CC1CCCC(C)N1C(=O)c1cccc2c1-c1ccccc1/C2=N/O (stereo not given)	-3.3*	.	.	-6.4*
CCSc1nc(N)nc(-c2cccs2)c1C#N	-2.3	28	40*	.
Nc1c(C(=O)C2CC2)sc2nc(-c3cccs3)cc(C(F)(F)F)c12	0.63	3	-4	-7.9*
COc1ccc(-n2cnnc2SCC(=O)NC2CCS(=O)(=O)C2)cc1 (stereo not given)	0.14	-4	10	0.55
O=C(NCCc1csc(-c2ccccc2)n1)c1ccc(Br)o1	.	-6	35*	-3.3
CCCCN(CC)c1nc(-c2ccncc2)nc2ccccc12	-1.9	5	63*	-2.4
CCn1c(SCC(=O)Nc2oc(-c3ccccc3)c(-c3ccccc3)c2C#N)nnc1-c1cc(OC)cc(OC)c1	-1.6	-4	0	-2.6
COc1ccc(N=C2NC(=O)S/C2=C\c2ccc(N(C)C)cc2)cc1	-3.1*	-5	14	-0.39
CCOP(=O)(OCC)c1nc(-c2ccc(C)cc2)oc1N1CCOCC1	0.32	.	.	0.02
Cc1ccc(C(=O)NNC(=S)NC(=O)c2ccc(Cl)cc2)cc1	0.81	-5	11	-4.2*
CCC(OC(=O)CCc1nc2ccccc2[nH]c1=O)C(=O)c1ccccc1 (stereo not given)	0.23	0	-6	-0.77
COc1ccc(CCNC(=O)c2cccnc2)cc1	1.9	-2	19	0.43
COc1ccc(CCN2C(=O)c3[nH]nc(-c4ccccc4O)c3C2c2cccc(Cl)c2)cc1 (stereo not given)	-3.5*	7	24	-2.1
Cc1c(NC(=O)c2n[nH]c(=O)c3ccccc23)c(=O)n(-c2ccccc2)n1C	1.3	1	10	-0.18
SMILES	PTK2B oligo ant	PostGolgi yeast	PostGolgi ctrl	Cav32 inh
Cc1ccc(-c2nnn(C(C)C(=O)N3c4ccccc4CCc4ccccc43)n2)cc1 (stereo not given)	-1.4	.	.	-5.3*
Cc1nn(-c2ccccc2)c2sc(C(=O)N3CCc4ccccc4C3)cc12	-0.61	-1	45*	-1.9
COc1ccc(C2C=C(c3cccs3)Nc3nc(CCCO)nn32)cc1 (stereo not given)	.	9	45*	-12*
CC(=O)c1ccc(Oc2ncnc3sccc23)c(CN2CCOCC2)c1	-0.96	1	0	1.6
Cn1nnc2cc(C(=O)NCc3ccco3)ccc21	0.52	-2	13	0.88
CSc1nc(C)cc(OCCNS(=O)(=O)c2ccc(C)cc2)n1	-0.63	.	.	0.98
